Laboratory results published in PubChem BioAssay AID1159580 (chemical genetic matrix, 2015).
Several values for one entry are separate records, joined by “and”; a condition that tells them apart may be missing. Identical values can stand only once. Out of some 5,500 compounds screened, about 2,000 (36%) were called active. Inconclusive results (about 18%) are left out. No stated cut-off is given here; in the data, active means normalized growth mostly below about 0.91 (no sharp cut-off); inconclusive means no clear call, values can overlap the other calls; inactive means mostly above about 0.92. Some of the results follow.

Experiment: chemical genetic growth profiling, strain panel (AID 1159580);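 further: tested at 20 µM; growth read once vehicle control cultures reached saturation at 30 °C; 1 = growth at the plate median or of vehicle wells; lower values mean less growth of the strain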
Details: S. cerevisiae deletion strains, growth OD

Measured: normalized growth

CCC(=O)OCC(=O)C1(OC(=O)CC)C(C)CC2C3CCC4=CC(=O)C=CC4(C)C3(Cl)C(O)CC21C (stereo unspecified)
inactive: locus YAL021C, strain ccr4, active compounds read low 0.99 | locus YAL026C, strain drs2, active compounds read low 1 | locus YAL030W, strain snc1, active compounds read low 0.999 | locus YBL061C, strain skt5, active compounds read low 0.98 | locus YBR009C, strain hhf1, active compounds read low 0.996 | locus YBR021W, strain FUR4, active compounds read low 1.04 | locus YBR023C, strain chs3, active compounds read low 0.979 | locus YBR171W, strain sec66, active compounds read low 0.963 | locus YBR229C, strain ROT2, active compounds read low 1.02 | locus YBR231C, strain swc5, active compounds read low 0.972 | locus YBR279W, strain paf1, active compounds read low 0.99 | locus YCL011C, strain gbp2, active compounds read low 1 | locus YCL016C, strain dcc1, active compounds read low 1.01 | locus YCL029C, strain bik1, active compounds read low 0.993 | locus YCL061C, strain MRC1, active compounds read low 0.991 | locus YCL069W, strain vba3, active compounds read low 0.977 | locus YCR088W, strain abp1, active compounds read low 0.993 | locus YDL005C, strain med2, active compounds read low 0.97 | locus YDL035C, strain GPR1, active compounds read low 1.03 | locus YDL040C, strain nat1, active compounds read low 0.973 | locus YDL074C, strain BRE1, active compounds read low 1.03 | locus YDL101C, strain DUN1, active compounds read low 1.01 | locus YDL185W, strain tfp1, active compounds read low 0.998 | locus YDL192W, strain arf1, active compounds read low 0.997 | locus YDR001C, strain nth1, active compounds read low 0.989 | locus YDR069C, strain doa4, active compounds read low 0.959 | locus YDR101C, strain arx1, active compounds read low 0.969 | locus YDR137W, strain rgp1, active compounds read low 0.932 | locus YDR150W, strain NUM1, active compounds read low 1.01 | locus YDR159W, strain sac3, active compounds read low 0.959 | locus YDR162C, strain NBP2, active compounds read low 1.04 | locus YDR195W, strain ref2 0.975 | locus YDR297W, strain sur2, active compounds read low 0.979 | locus YDR318W, strain mcm21, active compounds read low 0.993 | locus YDR334W, strain swr1, active compounds read low 0.991 | locus YDR335W, strain msn5, active compounds read low 0.966 | locus YDR388W, active compounds read low 0.99 | locus YDR392W, strain spt3, active compounds read low 1.03 | locus YDR502C, strain sam2, active compounds read low 0.994 | locus YEL003W, strain gim4, active compounds read low 0.973 | locus YEL037C, strain rad23, active compounds read low 0.975 | locus YEL061C, strain CIN8 (second series), active compounds read low 0.975 | locus YEL061C, strain CIN8, active compounds read low 1.01 | locus YER015W, strain faa2, active compounds read low 0.986 | locus YER016W, strain bim1, active compounds read low 0.996 | locus YER110C, active compounds read low 0.984 | locus YER111C, strain swi4, active compounds read low 0.967 | locus YER155C, strain BEM2 (second series), active compounds read low 0.995 | locus YER155C, strain BEM2, active compounds read low 1.01 | locus YER167W, strain BCK2, active compounds read low 1.02 | locus YFR010W, strain ubp6, active compounds read low 0.957 | locus YGL078C, strain dbp3, active compounds read low 0.99 | locus YGL086W, strain mad1, active compounds read low 0.989 | locus YGL167C, strain pmr1, active compounds read low 0.948 | locus YGL173C, strain kem1, active compounds read low 0.952 | locus YGL227W, strain vid30, active compounds read low 0.983 | locus YGL240W, strain doc1, active compounds read low 0.974 | locus YGL248W, strain PDE1, active compounds read low 1.02 | locus YGL253W, strain hxk2, active compounds read low 0.926 | locus YGR135W, strain pre9, active compounds read low 1 | locus YGR229C, strain SMI1, active compounds read low 1.03 | locus YGR252W, strain gcn5, active compounds read low 1.02 | locus YHR013C, strain ard1, active compounds read low 0.987 | locus YHR027C, strain rpn1, active compounds read low 0.999 | locus YHR030C, strain SLT2, active compounds read low 1.01 and 1.11 | locus YHR079C, strain IRE1 (second series), active compounds read low 0.985 | locus YHR079C, strain IRE1, active compounds read low 1.05 | locus YHR094C, strain hxt1, active compounds read low 0.989 | locus YHR129C, strain ARP1, active compounds read low 1.02 | locus YHR142W, strain chs7, active compounds read low 0.913 | locus YHR200W, strain rpn10, active compounds read low 0.99 | locus YIL066C, strain RNR3, active compounds read low 1.03 | locus YIL073C, strain SPO22, active compounds read low 1.01 | locus YIL125W, strain kgd1, active compounds read low 0.99 | locus YIR030C, strain dcg1, active compounds read low 0.984 | locus YJL092W, strain hpr5, active compounds read low 0.978 | locus YJL095W, strain BCK1 (second series), active compounds read low 0.982 | locus YJL095W, strain BCK1, active compounds read low 1.02 and 1.04 | locus YJL115W, strain asf1, active compounds read low 0.973 | locus YJL129C, strain trk1, active compounds read low 0.922 | locus YJL134W, strain LCB3, active compounds read low 1.01 | locus YJL154C, strain vps35, active compounds read low 0.965 | locus YJL164C, strain tpk1, active compounds read low 1.01 | locus YJL166W, strain qcr8, active compounds read low 0.947 | locus YJL168C, strain set2, active compounds read low 0.991 | locus YJL187C, strain SWE1 (second series), active compounds read low 1
